# Measurements: PubChem BioAssay
# Active and inactive are the calls of the source.
# How the values were obtained:
# [1] = tested on: Plasmodium falciparum Sir2 (PF13_0152, Sir2A); assay: Plasmodium falciparum Sir2A binding compounds – biochemical, small-molecule microarray, 635 nm fluorescence, primary screen (AID 1098); details: fluorescence 635 nm, higher = more signal;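 note: score merges spot fluorescence intensity with its signal-to-noise ratio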
# [2] = probe aDKK1 binding to arrayed compounds – biochemical, biotinylated probe, 635/667 nm fluorescence, primary screen (AID 1099); details: small-molecule microarray, higher = more signal;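 note: score merges 667nm spot fluorescence with signal to noise across triplicate slides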
# [3] = probe aCHRDL2 binding to arrayed compounds – biochemical, biotinylated probe, 635/667 nm fluorescence, primary screen (AID 1100); details: small-molecule microarray, higher = more signal
# [4] = change in splice reporter luminescence, either direction, cell-based, HEK293, spliceosome inhibition project, primary screen (AID 1101); details: HEK293 splicing luciferase reporter, 24 h, higher = more signal, called active from +8 up or from −8 down;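 note: HEK293 cells carrying a splicing-competent luciferase reporter gene; test concentration not given here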
# [5] = biological target: Fibroblast growth factor 10 (Homo sapiens) (UniProt O15520); assay: compounds binding fibroblast growth factor 10 – biochemical, small-molecule microarray, 635 nm fluorescence, primary screen (AID 1102); details: FGF10 binding, fluorescence 635 nm, higher = more signal
# [6] = tested on: glycogen synthase kinase-3 (GSK3A per assay name; protocol says GSK3B); assay: compounds binding glycogen synthase kinase-3 – biochemical, small-molecule microarray, 635 nm fluorescence, GSK3A, primary screen (AID 1103); details: fluorescence 635 nm, higher = more signal; note: the record names both GSK3A and GSK3B
# [7] = biological target: Epidermal growth factor receptor (Homo sapiens) (UniProt P00533); assay: compounds binding epidermal growth factor receptor – biochemical, small-molecule microarray, 635 nm fluorescence, primary screen (AID 1104); details: EGFR binding, higher = more signal;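 note: score merges 667 nm emission intensity with spot signal to noise over triplicate slides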
# [8] = biological target: Follistatin-related protein 3 (Homo sapiens) (UniProt O95633); assay: compounds binding follistatin-related protein 3 – biochemical, small-molecule microarray, 635 nm fluorescence, primary screen (AID 1105); details: FSTL3 binding, higher = more signal;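 note: score merges emission near 667 nm and signal to noise per printed spot across three slides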
# [9] = biological target: Dickkopf-related protein 1 (Homo sapiens) (UniProt O94907); assay: small molecules binding DKK1 protein – biochemical, small-molecule microarray, 635 nm fluorescence scan, primary screen (AID 1106); details: higher = more signal;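 note: score merges emission near 667 nm with signal to noise over three replicate slides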
# [10] = tested on: Inhibin beta A chain (activin A); assay: small molecules binding activin A – biochemical, small-molecule microarray, 635 nm fluorescence scan, primary screen (AID 1107); details: INHBA, higher = more signal;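 note: mouse activin A protein probed at 4.33 µg/mL on printed slides; score merges bound-protein fluorescence near 667 nm with spot signal-to-noise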
# [11] = tested on: Human papillomavirus type 1a protein E7 (residues 44-93); assay: small molecules binding HPV E7 44-93 – biochemical, small-molecule microarray, residues 44-93, 635 nm fluorescence, primary screen (AID 1108); details: fluorescence 635 nm, higher = more signal;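 note: E7 fragment applied at 1 µg/mL in TBST for 1 h at 4 C; score combines spot fluorescence with its signal to noise ratio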
# [12] = hepatitis C replication reporter changes, two-sided – Huh7 cells, luciferase reporter, HCV replication inhibitor project, primary screen (AID 1109); details: Huh7 HCV replicon luciferase reporter, 48 h; higher = more signal;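 note: huh7 hepatoma cells harbouring a luciferase neomycin HCV replicon reporter; luciferase luminescence as measure of HCV replicon replication; test concentration not given here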
# [13] = biological target: Left-right determination factor 2 (Homo sapiens) (UniProt O00292); assay: small molecules binding LEFTY2 protein – biochemical, small-molecule microarray, 635 nm fluorescence scan, primary screen (AID 1110); details: higher = more signal
# [14] = biological target: Calmodulin-1 (Homo sapiens) (UniProt P0DP23); assay: small molecules binding calmodulin-1 with EGTA – biochemical, small-molecule microarray, Cy5-labelled CALM1, profiling panel (AID 1111); details: Cy5-CALM1 binding fluorescence, higher = more signal;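 note: labelled calmodulin applied in Tris saline Tween buffer holding calcium plus EGTA and DTT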
# [15] = biological target: Calmodulin-1 (Homo sapiens) (UniProt P0DP23); assay: small molecules binding Ca-loaded calmodulin-1 – biochemical, small-molecule microarray, Cy5-labelled CALM1, plus calcium, artefact control for SMM control-protein annotation, profiling panel (AID 1112); details: Cy5-CALM1 binding fluorescence, higher = more signal;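 note: score merges spot fluorescence with signal to noise from triplicate slides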
# [16] = probe aWnt5a binding to arrayed compounds – biochemical, biotinylated probe, 635/667 nm fluorescence, primary screen (AID 1113); details: small-molecule microarray, higher = more signal;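 note: score merges 667 nm fluorescence intensity with signal-to-noise per printed feature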
# [17] = probe aShh binding to arrayed compounds – biochemical, biotinylated probe, 635/667 nm fluorescence, primary screen (AID 1114); details: small-molecule microarray, higher = more signal;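 note: probe is biotin-labelled aShh protein from a stem cell growth factor screen; measures binding of labelled protein to compounds printed on the slide; score merges feature fluorescence at 667 nm with signal-to-noise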
# [18] = probe aNog binding to arrayed compounds – biochemical, biotinylated probe, 635/667 nm fluorescence, primary screen (AID 1115); details: small-molecule microarray, higher = more signal;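 note: probe is biotinylated aNog protein used at 0.15 µg/mL for 1 h at 4 C; z-score combines 667 nm fluorescence of each spot with its signal to noise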
# [19] = biological target: Torsin-1A-interacting protein 1 (Homo sapiens) (UniProt Q5JTV8); assay: compound microarray binding of lysate hLAP1 – cell lysate, small-molecule microarray, COS7 lysate, 635/667 nm fluorescence, primary screen (AID 1116); details: 635 nm fluorescence, higher = more signal
# [20] = biological target: Alpha-bungarotoxin (Bungarus multicinctus) (UniProt P60615); assay: compounds binding labelled alpha-BTX control protein – biochemical, small-molecule microarray, Alexa647 label, 635/667 nm fluorescence, artefact control for SMM control protein annotation, profiling panel (AID 1117); details: alpha-BTX-A647 binding fluorescence, higher = more signal
# Alpha-bungarotoxin (Bungarus multicinctus), sequence (P60615 whole entry, looked up): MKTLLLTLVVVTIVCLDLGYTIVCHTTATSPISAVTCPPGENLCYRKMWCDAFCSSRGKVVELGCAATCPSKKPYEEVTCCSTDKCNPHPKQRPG
# Follistatin-related protein 3 (Homo sapiens), sequence (O95633 whole entry, looked up): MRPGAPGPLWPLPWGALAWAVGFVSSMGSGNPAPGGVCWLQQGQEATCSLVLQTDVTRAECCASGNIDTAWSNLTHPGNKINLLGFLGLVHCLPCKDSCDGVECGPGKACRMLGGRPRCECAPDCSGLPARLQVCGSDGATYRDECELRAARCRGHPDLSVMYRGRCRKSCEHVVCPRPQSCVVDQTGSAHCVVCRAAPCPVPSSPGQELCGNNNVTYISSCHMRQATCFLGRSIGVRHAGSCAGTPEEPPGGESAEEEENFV
# Dickkopf-related protein 1 (Homo sapiens), sequence (O94907 whole entry, looked up): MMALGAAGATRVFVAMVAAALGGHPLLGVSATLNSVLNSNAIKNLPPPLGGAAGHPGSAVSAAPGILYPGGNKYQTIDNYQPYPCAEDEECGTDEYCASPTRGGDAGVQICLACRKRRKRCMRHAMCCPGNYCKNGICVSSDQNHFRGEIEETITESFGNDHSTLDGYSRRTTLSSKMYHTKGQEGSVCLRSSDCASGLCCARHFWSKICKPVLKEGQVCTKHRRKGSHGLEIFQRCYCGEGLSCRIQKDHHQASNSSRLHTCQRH
# Fibroblast growth factor 10 (Homo sapiens), sequence (O15520 whole entry, looked up): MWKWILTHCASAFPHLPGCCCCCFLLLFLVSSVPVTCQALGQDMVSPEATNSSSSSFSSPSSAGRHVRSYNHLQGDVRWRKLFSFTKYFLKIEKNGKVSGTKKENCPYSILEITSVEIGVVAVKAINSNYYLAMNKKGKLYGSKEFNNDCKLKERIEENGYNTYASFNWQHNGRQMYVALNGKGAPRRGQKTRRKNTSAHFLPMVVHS
# Torsin-1A-interacting protein 1 (Homo sapiens), sequence (Q5JTV8 whole entry, looked up): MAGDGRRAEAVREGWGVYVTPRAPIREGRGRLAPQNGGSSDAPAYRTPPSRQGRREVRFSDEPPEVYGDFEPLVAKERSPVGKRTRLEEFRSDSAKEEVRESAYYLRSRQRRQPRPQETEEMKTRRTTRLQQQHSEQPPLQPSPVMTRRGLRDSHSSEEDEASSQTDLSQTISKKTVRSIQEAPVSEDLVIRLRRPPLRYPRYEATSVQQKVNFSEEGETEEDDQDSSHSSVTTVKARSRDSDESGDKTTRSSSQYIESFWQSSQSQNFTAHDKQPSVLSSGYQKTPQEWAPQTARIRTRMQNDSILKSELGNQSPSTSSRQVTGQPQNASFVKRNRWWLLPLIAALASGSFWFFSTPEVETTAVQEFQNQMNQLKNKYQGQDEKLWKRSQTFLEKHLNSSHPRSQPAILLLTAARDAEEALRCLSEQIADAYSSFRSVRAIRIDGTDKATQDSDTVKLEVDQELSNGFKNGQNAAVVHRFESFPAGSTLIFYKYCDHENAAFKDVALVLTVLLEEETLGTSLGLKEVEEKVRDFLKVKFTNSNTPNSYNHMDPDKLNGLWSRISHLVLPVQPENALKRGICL
# Left-right determination factor 2 (Homo sapiens), sequence (O00292 whole entry, looked up): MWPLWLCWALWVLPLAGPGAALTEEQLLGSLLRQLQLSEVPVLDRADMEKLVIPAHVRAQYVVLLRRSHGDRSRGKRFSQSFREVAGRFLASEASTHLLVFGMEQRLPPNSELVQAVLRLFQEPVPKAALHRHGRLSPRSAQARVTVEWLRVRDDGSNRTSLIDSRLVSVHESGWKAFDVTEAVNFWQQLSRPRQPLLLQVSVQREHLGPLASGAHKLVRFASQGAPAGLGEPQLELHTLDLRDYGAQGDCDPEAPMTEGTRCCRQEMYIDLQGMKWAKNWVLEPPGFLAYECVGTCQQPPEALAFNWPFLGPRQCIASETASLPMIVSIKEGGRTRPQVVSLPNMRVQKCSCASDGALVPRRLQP
# Epidermal growth factor receptor (Homo sapiens), sequence (P00533 whole entry, looked up): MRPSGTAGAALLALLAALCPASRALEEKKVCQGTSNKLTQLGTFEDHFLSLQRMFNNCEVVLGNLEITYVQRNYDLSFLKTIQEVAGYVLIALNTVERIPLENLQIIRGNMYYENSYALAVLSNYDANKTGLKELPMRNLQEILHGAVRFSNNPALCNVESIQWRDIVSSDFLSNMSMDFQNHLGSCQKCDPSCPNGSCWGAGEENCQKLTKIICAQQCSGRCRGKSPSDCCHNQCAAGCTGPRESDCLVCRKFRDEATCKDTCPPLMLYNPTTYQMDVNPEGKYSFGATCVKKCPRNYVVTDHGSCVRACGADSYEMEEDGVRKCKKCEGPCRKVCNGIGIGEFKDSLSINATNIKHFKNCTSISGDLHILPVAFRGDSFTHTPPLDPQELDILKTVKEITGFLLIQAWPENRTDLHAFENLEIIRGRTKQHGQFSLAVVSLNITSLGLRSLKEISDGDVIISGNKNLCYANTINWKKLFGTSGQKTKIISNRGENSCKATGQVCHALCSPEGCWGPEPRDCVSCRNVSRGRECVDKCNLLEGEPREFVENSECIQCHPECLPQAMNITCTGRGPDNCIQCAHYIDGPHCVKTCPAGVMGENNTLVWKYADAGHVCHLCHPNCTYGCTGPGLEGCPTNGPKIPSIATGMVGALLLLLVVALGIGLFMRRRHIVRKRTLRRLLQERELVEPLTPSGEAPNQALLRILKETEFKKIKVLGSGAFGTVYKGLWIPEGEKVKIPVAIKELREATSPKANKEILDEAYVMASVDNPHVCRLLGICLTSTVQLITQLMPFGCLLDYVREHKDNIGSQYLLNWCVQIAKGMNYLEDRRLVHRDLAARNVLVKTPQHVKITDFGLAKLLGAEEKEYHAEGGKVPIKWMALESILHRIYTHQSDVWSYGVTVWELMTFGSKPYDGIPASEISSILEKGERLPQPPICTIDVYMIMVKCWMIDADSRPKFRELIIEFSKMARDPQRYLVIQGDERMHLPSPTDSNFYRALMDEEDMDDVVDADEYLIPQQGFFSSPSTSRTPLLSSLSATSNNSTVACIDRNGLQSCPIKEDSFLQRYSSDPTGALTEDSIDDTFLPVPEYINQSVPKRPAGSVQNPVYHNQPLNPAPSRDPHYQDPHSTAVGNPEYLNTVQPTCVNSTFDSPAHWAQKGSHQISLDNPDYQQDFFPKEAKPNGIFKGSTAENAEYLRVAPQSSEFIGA
SMILES,composite z-score [1],composite z-score [2],composite z-score [3],z-score [4],composite z-score [5],composite z-score [6],composite z-score [7],composite z-score [8],composite z-score [9],composite z-score [10],composite z-score [11],z-score [12],composite z-score [13],composite z-score [14],composite z-score [15],composite z-score [16],composite z-score [17],composite z-score [18],composite z-score [19],composite z-score [20]
Cc1ccc(S[C@]2(C(=O)NCCCN(C)C)CC(=O)N(Cc3ccccc3C(F)(F)F)[C@@H]2c2ccc(CO)cc2)cc1,-1.14,0.631,0.95,0.375 (inactive),-0.904,-0.761,-0.636,-1.47,-0.798,0.94,-0.812,-0.767,-1.89,-0.168,0.0625,-0.0944,0.0893,0.216,0.122,0.266
COCCOC(=O)N1C(=O)[C@@]2(c3cc(C#CCC(C(=O)OC)C(=O)OC)ccc31)[C@H](C(=O)Nc1nc3ccccc3s1)[C@H]1C(=O)O[C@H](c3ccccc3)[C@H](c3ccccc3)N1[C@@H]2c1ccccc1OCCO,1.52,0.467,0.76,0.952 (inactive),0.634,1.04,0.231,1.29,-0.154,0.046,0.142,-1.52,0.6,1.69,0.72,-0.0445,0.151,0.106,0.886,2.2
COC(=O)[C@@]1(Cc2ccc(OC)cc2)[C@H]2c3cc(C(=O)N(C)C)n(CCc4ccccn4)c3C[C@H]2CN1C(=O)c1ccccc1,0.566,1.62,1.41,0.317 (inactive),0.286,-0.133,-0.011,0.0285,-0.586,0.937,0.263,-0.845,-0.288,0.993,0.93,0.675,1.31,0.854,1.01,0.248
COc1ccc(-c2cc3c(c(-c4ccc(Oc5ccccc5)cc4)n2)[Si](C(C)C)(C(C)C)OC3)cn1,-0.207,-0.242,-0.262,0.00906 (inactive),-0.0354,-0.175,-0.0425,0.148,0.0989,0.365,-0.419,-1.15,-0.123,-0.266,0.211,-0.206,-0.0553,-0.224,-0.286,0.199
COCCOC(=O)N1C(=O)[C@@]2(c3ccccc31)[C@H](c1ccc(O)cc1)N1[C@H](c3ccccc3)[C@H](c3ccccc3)OC(=O)[C@H]1[C@@H]2C(=O)Nc1nc2ccccc2s1,1.39,-0.0358,-0.167,-1.3 (inactive),0.724,1.05,0.252,0.542,0.39,0.0446,1.19,-0.993,0.118,1.29,0.501,-0.0276,0.249,0.0308,1.33,1.87
CC(C)N1C(=O)[C@@]2(Cc3ccccc31)c1ccccc1C(=O)N(Cc1ccccc1Cl)[C@H]2c1ccc(CO)cc1,0.465,-0.0724,0.621,-1 (inactive),-1,-1.24,-1.25,-0.785,-0.979,0.781,-0.469,-0.791,-0.893,-0.493,-0.805,-0.105,-0.262,-0.179,-1.05,-0.216
COC(=O)[C@@]1(Cc2ccccc2)[C@H]2c3cc(C(=O)N4CCCC4)n(Cc4ccc(S(C)(=O)=O)cc4)c3C[C@H]2CN1C(=O)c1ccccc1,0.525,1.52,1.03,-1.18 (inactive),0.387,1.18,0.679,0.94,0.222,1.3,0.97,-2.02,0.711,2.61,1.35,-0.0965,-0.34,-0.232,1.86,0.863
O=C1C[C@@](C(=O)NCCN2CCOCC2)(c2ccc([N+](=O)[O-])cc2)[C@@H](c2ccc(CO)cc2I)N1CC12CC3CC(CC(C3)C1)C2,1.29,-0.174,0.283,-3.38 (inactive),1.33,1.3,0.545,1.03,0.324,-0.0038,1.45,-3.49,0.462,0.76,-0.581,-0.034,-0.0146,-0.388,1.17,1.48
O=C1C[C@@](C(=O)NCCN2CCOCC2)(c2ccc([N+](=O)[O-])cc2)[C@@H](c2ccc(CO)cc2)N1CC12CC3CC(CC(C3)C1)C2,0.866,0.104,0.638,2.36 (inactive),1.22,1.32,0.86,1.3,0.912,0.403,1.47,-3.14,0.745,1.06,-0.0933,-0.0445,-0.16,-0.377,0.651,1.7
COCCOC(=O)N1C(=O)[C@@]2(c3cc(C#Cc4ccc(OC)cc4)ccc31)[C@H](c1ccc(OCCO)cc1)N1[C@H](c3ccccc3)[C@H](c3ccccc3)OC(=O)[C@H]1[C@@H]2C(=O)N1CCN(c2ncccn2)CC1,-0.0214,0.775,0.257,-0.449 (inactive),0.703,1.28,0.667,1.27,1.28,-0.0857,0.819,-1.45,1.08,1.12,0.715,-0.0585,-0.26,0.0308,0.391,0.953
